FadD28 FP inh: inhibitors of FadD28 bisubstrate probe binding, primary screen, biochemical, fluorescence polarization, single point; Mycobacterium tuberculosis FadD28 fatty-acid-AMP ligase; inhibition, % at 12.5 µM; 360,000 tested, 0.22% active; AID 588549, 2011; in the data active = inhibition above about 8.5%, passing the limit was not always enough
PrPC TRFRET: inhibitors of human cell surface prion protein PrPC, primary screen, cell-based, TR-FRET; TR-FRET read-out; inhibition, % at 13.8 µM; 370,000 tested, 0.43% active; AID 720596, 2013; in the data active = inhibition above about 24%
Vc quorum ag: inducers of Vibrio cholerae quorum light production without autoinducers, primary screen, BH1578 luxS cqsA deficient, single point. activation, % at 18.7 µM. AID 588436, 2011. V. cholerae BH1578 lux reporter, luminescence, 6 h. 350,000 tested, 0.16% active; in the data active = activation mostly above about 9.7%, no sharp cut-off
PriA SSB inh: inhibitors of Klebsiella pneumoniae PriA binding to SSB C-terminal tail, primary screen, biochemical, AlphaScreen; PriA–SSB C-terminal tail interaction (Klebsiella pneumoniae); AlphaScreen SSBct-PriA binding, biotinylated peptide; inhibition, % at 33 µM; 430,000 tested, 0.6% active; AID 1272365, 2023; in the data active = inhibition mostly above about 37%, no sharp cut-off; inactive = mostly below about 20%
PrP 5UTR inh: inhibition of PrP 5' UTR reporter expression | cell-based PrP 5' UTR mRNA reporter, plate reader | 340,000 tested, 0.35% active | inhibition, % (concentration not given with the values); in the data active = inhibition above about 52%
Large screens that a line does not name were inactive. Hits are enriched below; roughly 1.4% of the tested compounds scored in any of these assays.

Cc1nc2ccc3nc(NC(=O)c4ccc5c(c4)OCCO5)sc3c2s1	none
Cc1cc(-c2nnc(NC(=O)Cc3ccc(S(C)(=O)=O)cc3)o2)n(C)n1	PriA SSB inh 43 (no result: FadD28 FP inh, PrPC TRFRET, Vc quorum ag, PrP 5UTR inh)
CCCCn1c(NS(=O)(=O)c2ccc(C)cc2)c(S(=O)(=O)c2ccc(C)cc2)c2nc3ccccc3nc21	PriA SSB inh 62 (no result: FadD28 FP inh, PrPC TRFRET, Vc quorum ag, PrP 5UTR inh)
C=CCn1c(=NC(=O)/C=C/c2cccs2)sc2cc(S(N)(=O)=O)ccc21	none (no result: FadD28 FP inh, PrPC TRFRET, Vc quorum ag, PrP 5UTR inh)
CSc1ccc2c(c1)N(CCC1CCCCN1C)c1ccccc1S2 (stereo unspecified)	PriA SSB inh 40
O=S(=O)(c1ccccc1)C(C=NO)/C=C/c1ccccc1 (stereo unspecified)	none (no result: FadD28 FP inh, PrPC TRFRET, Vc quorum ag, PrP 5UTR inh)
Cc1ccc(S(=O)(=O)Nc2c(S(=O)(=O)c3ccc(C)cc3)c3nc4ccccc4nc3n2CCC(C)C)cc1	PriA SSB inh 63 (no result: FadD28 FP inh, PrPC TRFRET, Vc quorum ag, PrP 5UTR inh)
COC(=O)CSCC(=O)N1N=C(c2ccc(Br)cc2)CC1c1cccc(OC)c1OC (stereo unspecified)	none (no result: FadD28 FP inh, PrPC TRFRET, Vc quorum ag, PrP 5UTR inh)
CCCCn1c(NS(=O)(=O)c2ccccc2)c(S(=O)(=O)c2ccccc2)c2nc3ccccc3nc21	PriA SSB inh 64 (no result: FadD28 FP inh, PrPC TRFRET, Vc quorum ag, PrP 5UTR inh)
CCc1ccc(-c2csc(NC(=O)CSc3ccccc3)n2)cc1	none (no result: FadD28 FP inh, PrPC TRFRET, Vc quorum ag, PrP 5UTR inh)
Cc1cccc2sc(N(C[C@H]3CCCO3)C(=O)Cc3ccc(Cl)s3)nc12	none (no result: FadD28 FP inh, PrPC TRFRET, Vc quorum ag, PrP 5UTR inh)
CC(=O)c1cccc(S(=O)(=O)NCc2ccccc2-c2ccsc2)c1	none (no result: FadD28 FP inh, PrPC TRFRET, Vc quorum ag, PrP 5UTR inh)
Cn1c(SCC(=O)N2CCc3ccccc3C2)nnc1-c1cccs1	none
O=C(O)c1ccc2c(c1)C(=O)N(c1cccc3ccccc13)C2=O	Vc quorum ag 83
O=C(N[C@H]1CCN(c2ccccn2)C1)c1cc(-c2ccccc2)on1	none (no result: FadD28 FP inh, PrPC TRFRET, Vc quorum ag, PrP 5UTR inh)
CC(=NNc1nc2ccccc2[nH]1)c1ccc(N2CCOCC2)cc1	PriA SSB inh 54 (no result: FadD28 FP inh, PrPC TRFRET, Vc quorum ag, PrP 5UTR inh)
O=C(COc1ccc(Cl)cc1Cl)NCCCn1nc(-c2ccco2)ccc1=O	none (no result: FadD28 FP inh, PrPC TRFRET, Vc quorum ag, PrP 5UTR inh)
S=c1[nH]nc2ccc3ccccc3n12	none (no result: Vc quorum ag, PrP 5UTR inh)
COc1ccccc1N1CCN(/N=C/C=C/c2ccccc2[N+](=O)[O-])CC1	PriA SSB inh active
CC(=O)NC(=S)Nc1ccc(NC(=O)COc2ccc(C(C)C)cc2)cc1	none
O=C(Cn1c(S(=O)(=O)Cc2ccccc2)nc2ccccc21)N1CCN(c2ccccc2)CC1	PriA SSB inh 54 (no result: FadD28 FP inh, PrPC TRFRET, Vc quorum ag, PrP 5UTR inh)
CS(=O)(=O)NC[C@H]1CCCN1c1nccs1	none (no result: FadD28 FP inh, PrPC TRFRET, Vc quorum ag, PrP 5UTR inh)
COc1ccc2nc3ccccc3nc2c1N	PriA SSB inh 48
OC(COc1c(F)cc(Br)cc1F)CN1CCN(Cc2ccc3c(c2)OCO3)CC1 (stereo unspecified)	none (no result: FadD28 FP inh, PrPC TRFRET, Vc quorum ag, PrP 5UTR inh)
Cc1cccc(N2CCN(S(=O)(=O)c3cccc4nonc34)CC2)c1C	PriA SSB inh 39
CCCCCn1c(NS(=O)(=O)c2ccccc2)c(S(=O)(=O)c2ccc(C)cc2)c2nc3ccccc3nc21	PriA SSB inh 76 (no result: FadD28 FP inh, PrPC TRFRET, Vc quorum ag, PrP 5UTR inh)
COC(=O)Cc1[nH]n(-c2ccccc2)c(=O)c1C(C)=Nc1ccccc1	none
CCCCOCCCn1c(NS(=O)(=O)c2ccc(Cl)cc2)c(S(=O)(=O)c2ccc(C)cc2)c2nc3ccccc3nc21	PriA SSB inh 56 (no result: FadD28 FP inh, PrPC TRFRET, Vc quorum ag, PrP 5UTR inh)
CCCCCn1c(NS(=O)(=O)c2ccc3ccccc3c2)c(S(=O)(=O)c2ccc(C)cc2)c2nc3ccccc3nc21	PriA SSB inh 62 (no result: FadD28 FP inh, PrPC TRFRET, Vc quorum ag, PrP 5UTR inh)
CCOC(=O)Cn1c(=NC(=O)c2ccccc2S(C)(=O)=O)sc2cc(CC)ccc21	none (no result: FadD28 FP inh, PrPC TRFRET, Vc quorum ag, PrP 5UTR inh)
O=c1[nH]cnc2c1sc1ncccc12	none (no result: FadD28 FP inh, PrPC TRFRET, Vc quorum ag, PrP 5UTR inh)
CN(C)CCNc1ccc(CO)c2sc3ccc(O)cc3c(=O)c12	none
CC(N)c1cccs1 (stereo unspecified)	none (no result: FadD28 FP inh, PrPC TRFRET, Vc quorum ag, PrP 5UTR inh)
O=C(CSC1=NNC(c2ccccn2)S1)Nc1ccccc1 (stereo unspecified)	PriA SSB inh 87
COc1ccc(C2CC(C(F)(F)F)n3nc(C(=O)N(C)Cc4cn(C)nc4C)c(Cl)c3N2)cc1 (stereo unspecified)	Vc quorum ag active
O=[N+]([O-])c1ccccc1C=NN1CCN(c2ccccn2)CC1	PriA SSB inh 39 (no result: FadD28 FP inh, PrPC TRFRET, Vc quorum ag, PrP 5UTR inh)
CC1=CC(=C2C(=O)c3ccccc3C2=O)C=C(C)O1	none
O=C(CSC1=NNC(c2ccccn2)S1)Nc1cccc(Cl)c1 (stereo unspecified)	PriA SSB inh 42
O=S(=O)(O)c1cc(Cl)cc(N=Nc2ccc(O)cc2O)c1O	FadD28 FP inh 34
NC(=O)c1ccsc1NC(=O)c1cc2ccccc2o1	none (no result: FadD28 FP inh, PrPC TRFRET, Vc quorum ag, PrP 5UTR inh)
